A selection: hits, their analogues and other compounds. The true share with any hit is near 4.8%.
hgDAF12 agonist: H. glycines DAF-12 receptor agonists, primary screen, cell-based, luminescence, HEK293, GAL4 fusion, UAS-luciferase. AID 687014, 2013. Nuclear hormone receptor DAF-12 (Heterodera glycines), GAL4 fusion. activation, % at 6.8 µM. HEK293 GAL4-hgDAF12 UAS-luciferase reporter, agonist luminescence; normalized to butyrate control. hit rate 1.8% among 370,000;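 active = activation above a cutoff set at the mean of all screened compounds plus 3 SD, cut at about 10% in these data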
hcDAF-12 act: H. contortus DAF-12 nuclear receptor activators, primary screen, cell-based, luminescence, HEK293, lit1-tk-luc reporter. HEK293 hcDAF-12 lit1-tk-luc reporter; 0% DMSO, 100% Δ7-dafachronic acid. activation, % at 6.8 µM. hit rate 1.4% among 370,000. AID 652067, 2013;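 active = activation above the mean of all tested compounds plus 3 SD, cut at about 5.5% in these data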
DAX1 inh-1: DAX1 (NR0B1) inhibitors, primary screen, cell-based, HEK293, Gal4-DAX1, luciferase luminescence; HEK293 Gal4-DAX1 luciferase reporter; inhibition, % at 6.75 µM; hit rate 0.99% among 340,000;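 active = inhibition above the mean over all tested compounds plus 3 SD, cut at about 4.2% in these data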;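 note: inhibition shows as a rise in luminescence from relieved DAX1 repression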
ssDAF12 agonist: S. stercoralis DAF-12 nuclear receptor activators, primary screen, cell-based, luminescence, HEK293, GRIP1 co-expression, lit1-tk-luc; HEK293 ssDAF-12/GRIP1 lit1-tk-luc reporter; % of 3 µM dafachronic acid response; AID 652126, 2013; hit rate 1% among 370,000; Nuclear hormone receptor DAF-12 (Strongyloides stercoralis); activation, % at 6.8 µM;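 active = activation above the mean over all tested compounds plus 3 SD, cut at about 0.9% in these data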
NR1D1 modulator: modulators of Rev-erb alpha DNA binding, primary screen, biochemical, FITC-DNA, fluorescence polarization, uHTS | Rev-erbα–FITC-DNA binding, 90 min | activity, % at 10 µM | hit rate 0.79% among 370,000;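 active = activity above about 14%, limit read from the data; passing the limit was not always enough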
DAX1 inh-2: DAX1 (NR0B1) inhibitors on StAR promoter, primary screen, cell-based, luminescence, SF-1 (NR5A1), full-length DAX-1; HEK293T StAR-luciferase reporter, SF-1/DAX-1 repression relief; inhibition, % at 6.8 µM; AID 652010, 2013; hit rate 1.1% among 370,000;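 active = inhibition above the mean over all tested compounds plus 3 SD, cut at about 3.6% in these data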;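 note: higher inhibition means more luminescence from relief of DAX-1 repression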
LXRb hcDAF ctr: LXR agonists, Gal4 luciferase reporter, confirmation, counter-screen for hcDAF-12 agonist project, cell-based, luminescence, HEK293, H. contortus campaign; activation, % at 6.8 µM; AID 743027, 2013; shares compounds with hcDAF-12 act; HEK293 Gal4-LXR tk-luc reporter, 24 h; normalized: DMSO 0%, positive control 100%; 3,400 tested, under 10 active;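 active = mean percent activation of the reporter above a cutoff set as the average over tested compounds plus their standard deviation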
Target sequence (P55055 whole entry, looked up, the tested form may be a part): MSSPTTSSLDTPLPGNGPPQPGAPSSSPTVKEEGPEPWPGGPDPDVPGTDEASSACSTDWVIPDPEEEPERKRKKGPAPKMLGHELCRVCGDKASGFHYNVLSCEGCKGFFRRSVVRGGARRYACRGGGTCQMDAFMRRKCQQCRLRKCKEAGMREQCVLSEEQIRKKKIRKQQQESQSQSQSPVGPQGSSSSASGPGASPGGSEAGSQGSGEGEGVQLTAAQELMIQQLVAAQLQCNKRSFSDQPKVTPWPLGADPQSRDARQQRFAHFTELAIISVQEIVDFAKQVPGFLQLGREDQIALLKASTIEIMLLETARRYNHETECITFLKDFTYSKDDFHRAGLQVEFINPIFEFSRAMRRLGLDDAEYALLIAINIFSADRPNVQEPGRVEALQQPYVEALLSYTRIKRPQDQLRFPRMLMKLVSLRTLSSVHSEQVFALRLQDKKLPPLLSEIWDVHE
hcDAF12 ag: H. contortus DAF-12 receptor agonists, confirmation, cell-based, luminescence, HEK293, lit1-tk-luc, triplicate | shares compounds with hcDAF-12 act | HEK293 hcDAF-12 lit1-tk-luc reporter; % of Δ7-dafachronic acid response | activation, % at 6.8 µM | hit rate 61% among 3,400 | AID 743032, 2013;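 active = mean activation across triplicate tests above the threshold derived from the earlier primary screen, cut at about 5.5% in these data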
Large screens that a line does not name were inactive (follow-up assays come after a bar, where shown).

CC(OC(=O)C1CC(=O)N(Cc2ccco2)C1)C(=O)Nc1cccc(C#N)c1 (stereo not given)	none
COC(=O)c1sccc1NC(=O)c1ccc(C(C)C)cc1	hcDAF-12 act 7.1 | LXRb hcDAF ctr inactive | hcDAF12 ag 6.8
COC(=O)[C@]12C[C@H](CC(=O)NCc3cccc4ccccc34)C(=O)N(Cc3ccc(Cl)cc3Cl)C1=C[C@H](C(C)C)O[C@@H]2C1CC1	none (no result: DAX1 inh-1)
O=C(NCCN1CCC(Cc2ccccc2)CC1)C1CCCN(S(=O)(=O)c2ccccc2[N+](=O)[O-])C1 (stereo not given)	none (no result: DAX1 inh-1)
Cc1cccc(Nc2nc(N)nc(CSc3nccn3C)n2)c1	none
N#Cc1cc2c(nc1Cl)CCC2	none
O=C(Nc1nnc(-c2ccccc2Cl)o1)c1nc2ccccc2s1	hcDAF-12 act 8.8, ssDAF12 agonist 1.2 | LXRb hcDAF ctr inactive | hcDAF12 ag inactive
Cc1cc(-c2ccc(Cl)cc2)c(C#N)c(N)n1	hcDAF-12 act 6.7 | LXRb hcDAF ctr inactive | hcDAF12 ag inactive
C=CC[C@H]1c2ccccc2[C@H]2N3N=Cc4ccccc4[C@H]3[C@H](CCCC)C(=O)N2N1C(=O)c1ccccc1	none (no result: DAX1 inh-1)
CC(=O)c1c(C)nc(Nc2nc3ccccc3s2)nc1C	hcDAF-12 act 11, ssDAF12 agonist 1.6 (no result: DAX1 inh-1) | LXRb hcDAF ctr inactive | hcDAF12 ag 13
CN1OC[C@@H]2CN3C(=Nc4cc(C(F)(F)F)cc(C(F)(F)F)c4)Sc4ccccc4[C@@H]3C[C@@H]21	none (no result: DAX1 inh-1)
Cc1cc(C(=O)CSc2nnnn2C)c(C)n1CCc1ccc(F)cc1	none
O=C(CSc1nnc(NC(=O)c2c(F)cccc2F)s1)NC1CC1	none
C[C@H](O)[C@@H]1CN2CCc3c([nH]c4c(-c5ccc6c(c5)OCO6)cccc34)[C@@H]2C[C@@H]1N(C)C(=O)c1ccccc1F	none (no result: DAX1 inh-1)
Cc1ccc(-n2nnc(-c3cc4ccccc4n3C)n2)cc1	hcDAF-12 act 9.7, ssDAF12 agonist 1.0 | LXRb hcDAF ctr inactive | hcDAF12 ag 13
CSc1nc(=S)n(Cc2ccccc2)c(C)c1C(C)=O	hcDAF-12 act 9.1 | LXRb hcDAF ctr inactive | hcDAF12 ag inactive
CC1CCc2c(sc(NC(=O)c3cccs3)c2C(=O)O)C1 (stereo not given)	none
CC1(c2nnnn2-c2ccc(F)cc2)CCCC(=O)N1CCc1c[nH]c2ccccc12 (stereo not given)	none (no result: DAX1 inh-1)
O=C(NCCc1ccccc1)C1CCC(=O)N(CCCN2CCCC2=O)C1 (stereo not given)	hcDAF-12 act 7.8, ssDAF12 agonist 1.9 | LXRb hcDAF ctr inactive | hcDAF12 ag inactive
O=C(/C=C/c1c[nH]c2ccccc12)c1cccc2ccccc12	hcDAF-12 act 11 | LXRb hcDAF ctr inactive | hcDAF12 ag inactive
O=C(COc1ccc(Cc2ccccc2)cc1)c1ccc(F)cc1	none
COc1cccc(-n2c(Cc3cc(=O)[nH]c(=O)[nH]3)nnc2SCC(=O)N2CCCCC2)c1	hcDAF-12 act 8.3 | LXRb hcDAF ctr inactive | hcDAF12 ag inactive
COc1ccccc1/C=N\Nc1ccccc1[N+](=O)[O-]	hcDAF-12 act 7.0, DAX1 inh-1 7.9 | LXRb hcDAF ctr inactive | hcDAF12 ag 6.4
Nn1c(SCC(=O)Nc2ccc(OCc3ccccc3)cc2)nnc1-c1cc(-c2ccc(F)cc2)n[nH]1	none (no result: DAX1 inh-1)
O=[N+]([O-])c1ccc(OC2OCC(O)C(O)C2O)cc1 (stereo not given)	none (no result: DAX1 inh-1)
CCCCN(CC)CCNC(=O)c1cc2c(=O)n(C)c3ccccc3c2s1	none
Cc1sc2ncnc(N[C@@H](Cc3c[nH]c4ccccc34)C(=O)O)c2c1C	hcDAF-12 act 7.0 | LXRb hcDAF ctr inactive | hcDAF12 ag 5.7
CCOC(=O)c1c(C)nc(-c2ccccc2)nc1N	hgDAF12 agonist 16, hcDAF-12 act 9.2, DAX1 inh-1 4.8, ssDAF12 agonist 1.5 | LXRb hcDAF ctr inactive | hcDAF12 ag 14
CCOC(=O)CC[C@H]1CC[C@]2(CCCN(C(=O)c3ccco3)C2)O1	none (no result: DAX1 inh-1)
Cc1ccc(S(=O)(=O)N2CN(CC3CCCO3)c3nc4ccccc4nc32)c(C)c1 (stereo not given)	hcDAF-12 act 8.1 | LXRb hcDAF ctr inactive | hcDAF12 ag inactive
O=C(NCc1cc2ccccc2[nH]1)C1CCC(=O)N(CCCN2CCCC2=O)C1 (stereo not given)	hcDAF-12 act 6.9 | LXRb hcDAF ctr inactive | hcDAF12 ag inactive
COc1ccc(N=Nc2nc(-c3ccccc3)c(-c3ccccc3)[nH]2)cc1	none
Cc1ccc2c(c1)Sc1c(ccc3ccccc13)N2	hgDAF12 agonist 20.8, hcDAF-12 act 13.9, DAX1 inh-1 4.8, ssDAF12 agonist 3.2 | LXRb hcDAF ctr inactive | hcDAF12 ag 8.0
Cc1onc(-c2ccccc2)c1C(=O)Nc1ccccc1N1CCOCC1	none
COc1ccc(OC)c(CN2C(=O)COc3ccccc3C2c2nnnn2C2CCCC2)c1 (stereo not given)	none (no result: DAX1 inh-1)
Cc1ccc(C(=O)Nc2cccc3cccnc23)cc1Br	hcDAF-12 act 6.9 (no result: DAX1 inh-1) | LXRb hcDAF ctr inactive | hcDAF12 ag 7.8
CCc1nc2oc3ccccc3c(=O)c2c(=O)n1-c1ccccc1	hgDAF12 agonist 13, hcDAF-12 act 8.8, ssDAF12 agonist 1.2 | LXRb hcDAF ctr inactive | hcDAF12 ag 8.7
COc1cc(C=C2C(=O)OC(C)(C)OC2=O)ccc1OCC(=O)Nc1ccccc1	hcDAF-12 act 7.1 | LXRb hcDAF ctr inactive | hcDAF12 ag inactive
Cc1c(C(=O)NC2CCN(Cc3ccccc3)C2)oc2c(Cl)cccc12 (stereo not given)	hcDAF-12 act 7.0 | LXRb hcDAF ctr inactive | hcDAF12 ag inactive

Assay outcomes deposited in PubChem BioAssay by several laboratories.
